This is a sample that favours compounds with a hit; in the whole collection about 9% have one here.
HP1b binding inh – blocks HP1-beta chromodomain binding to methylated histone tails. P83916. AlphaScreen HP1-beta / biotin-H3K9me3 peptide binding. Potency, µM (doses to about 114 µM), usual class: inhibitors. 390,000 tested, 0.56% active. AID 540317; also: nearly all actives have a fitted effect of over 70% in size
Target sequence (P83916 whole entry, looked up): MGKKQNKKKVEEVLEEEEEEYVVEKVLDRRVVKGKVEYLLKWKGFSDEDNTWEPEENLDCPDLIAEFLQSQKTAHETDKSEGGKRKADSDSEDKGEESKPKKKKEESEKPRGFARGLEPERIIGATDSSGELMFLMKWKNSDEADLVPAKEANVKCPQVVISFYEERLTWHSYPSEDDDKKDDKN
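AlphaScreen: HP1-beta (50 nM) preformed 30 min with biotin-H3(1-18)K9me3 peptide (50 nM) in PBS pH 7.4, 0.01% Tween-20. Compound added for 30 min at RT, then streptavidin donor/nickel chelate acceptor beads (10 ug/mL) for 30 min.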
12-LOX inh – ALOX12 (human) lipoxygenase inhibition; AID 1671190; P18054; Potency, µM (series often up to 108 µM), actives largely listed as inhibitors; purified 12hLO, xylenol orange hydroperoxide absorbance; 580,000 tested, 1.1% active
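Purified human 12hLO at 150 nM in 25 mM Hepes, 0.01% Triton X-100, pH 7.0, preincubated 15 min at room temperature with compound. Reaction started with 40 uM arachidonic acid, 30 min at room temperature. Hydroperoxide measured by Fe-xylenol orange, 573/405 nm absorbance ratio.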
G9a inh – G9a (human) methyltransferase inhibition. G9a H3K9 monomethylation, AlphaScreen, 2 h. Potency, µM (doses to about 102 µM), hits mostly inhibitors. 350,000 tested, 8.8% active. AID 504332; also: nearly all actives have a fitted effect of over 75% in size
Target sequence (Q96KQ7 913-1193 limits assumed): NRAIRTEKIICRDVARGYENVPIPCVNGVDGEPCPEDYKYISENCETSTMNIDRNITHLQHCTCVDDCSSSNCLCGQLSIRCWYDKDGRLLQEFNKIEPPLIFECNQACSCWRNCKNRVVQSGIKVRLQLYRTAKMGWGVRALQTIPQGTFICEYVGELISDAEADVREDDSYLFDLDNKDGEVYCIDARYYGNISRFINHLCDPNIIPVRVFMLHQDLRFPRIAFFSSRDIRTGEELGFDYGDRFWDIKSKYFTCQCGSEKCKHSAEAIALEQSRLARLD
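AlphaScreen detection with an anti-monomethyl H3K9 antibody quantified product after a 2 h room-temperature reaction containing 500 nM biotinylated H3K9 peptide, 20 µM SAM and 20 nM enzyme, which had been preincubated 15 min with compound.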
JMJD2A Tudor inh – blocks the human JMJD2A Tudor domain; O75164; AlphaScreen JMJD2A-Tudor / H3K4me3 peptide binding; Potency, µM (series often up to 114 µM), most hits filed as inhibitors; 390,000 tested, 4.4% active; also: nearly all actives have a fitted effect of over 50% in size
BAZ2B block – inhibitors of human BAZ2B bromodomain | Q9UIF8 | 360,000 tested, 4.4% active | AID 504333 | AlphaScreen BAZ2B-H3K14Ac peptide displacement | Potency, µM (top dose mostly 114 µM), hits mostly inhibitors; also: nearly all actives have a fitted effect of over 60% in size
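Inhibition is scored as reduced AlphaScreen emission. The BAZ2B/b-H3(5-23)K14Ac complex (50 nM each) in PBS pH 7.4, 0.01% Tween-20 meets compound (up to 110 uM) for 30 min at RT before bead addition.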
PLK1 PBD inh – blocks phosphopeptide binding to human PLK1 polo-box domain | Plk1 PBD binding of FITC phosphopeptide, fluorescence polarization | Potency, µM, most hits filed as inhibitors | 360,000 tested, 2.8% active | AID 720504; also: series mostly up to about 57 µM; nearly all actives have a fitted effect of over 65% in size
Numbers stand for hits; ! = repeats disagree; [ ] = another dose, or the depositor's remark. Calls follow the shape of the dose curve; as a rule, active = well fitted curve in the direction sought with a large enough effect; inconclusive = small, poorly fitted or top-dose-only effect, or another doubt; inactive = no such curve, though single readings can be large; an effect the other way counts as inactive or inconclusive.

How did CCOc1ccc(NC(=O)CCc2ccc(C)o2)cc1 do in these assays?
HP1b binding inh: inactive; 12-LOX inh: inactive; G9a inh: inactive; JMJD2A Tudor inh: inactive; BAZ2B block: inactive; PLK1 PBD inh: inactive

How did CC(C)NC(=O)c1cnc2sc(N3CCCCCC3)nn2c1=O do in these assays?
HP1b binding inh: inactive; 12-LOX inh: inconclusive; G9a inh: inactive; JMJD2A Tudor inh: inactive; BAZ2B block: inactive

How did CCCCCCCCCCCCCCCCCC(=O)NCC(COP(=O)([O-])OCC[N+](C)(C)C)OCC (configuration not stated) do in these assays?
G9a inh: 13µM

How did CC(C)Sc1nnc(CNC(=O)C23CC4CC(CC(C4)C2)C3)n1Cc1ccccc1 do in these assays?
HP1b binding inh: inactive; 12-LOX inh: inactive; G9a inh: 32µM; JMJD2A Tudor inh: inactive; BAZ2B block: inactive; PLK1 PBD inh: inactive

How did COC(=O)C1=C(C)N(Cc2ccco2)C(=O)N[C@H]1c1ccc(Br)cc1 do in these assays?
G9a inh: 50.1µM; BAZ2B block: inconclusive

How did Fc1ccc(-n2cc(-c3ccccc3)c3c(=S)nc[nH]c32)cc1 do in these assays?
HP1b binding inh: inactive; 12-LOX inh: inconclusive; G9a inh: inactive; JMJD2A Tudor inh: inconclusive; BAZ2B block: inconclusive; PLK1 PBD inh: inconclusive

Results for CNC(=O)C1C2C=CC3(O2)C1C(=O)N(CCOC)C3C(=O)NCc1ccc(OC)cc1 (configuration not stated) ?
HP1b binding inh: inactive; 12-LOX inh: inactive; G9a inh: inconclusive; JMJD2A Tudor inh: inactive; BAZ2B block: inactive; PLK1 PBD inh: inactive

Results for CCCCN(CCCC)C(=O)c1cc2ccccc2c(=O)o1 ?
HP1b binding inh: inactive; 12-LOX inh: inactive; G9a inh: inconclusive; JMJD2A Tudor inh: inactive; BAZ2B block: inactive; PLK1 PBD inh: inactive

Results for CCNCc1cc(Cl)c(OCc2ccccc2)c(OCC)c1 ?
HP1b binding inh: inactive; 12-LOX inh: inactive; G9a inh: inactive; JMJD2A Tudor inh: inactive; BAZ2B block: inactive; PLK1 PBD inh: inactive

Results for Cc1noc(C)c1C(=O)N1CCC2(CCCN(C(=O)Nc3cccc(C#N)c3)C2)CC1 ?
12-LOX inh: inconclusive; G9a inh: inactive[12.7 µM]

What do the screens show for `CC1(OC(=O)CCc2ccccc2)C(=O)C=C2C=C(c3ccsc3)OC=C2C1=O` (configuration not stated)?
G9a inh: inconclusive; BAZ2B block: 50µM

How did CCc1c(C)sc(NC(=O)c2cnn3cccnc23)c1C#N do in these assays?
HP1b binding inh: inactive; 12-LOX inh: inactive; G9a inh: inconclusive; JMJD2A Tudor inh: inactive; BAZ2B block: inactive; PLK1 PBD inh: inconclusive

How did Cn1c(=O)c2c(nc(N3CCCCCC3)n2Cc2cccc3ccccc23)n(C)c1=O do in these assays?
HP1b binding inh: inconclusive; 12-LOX inh: inactive; G9a inh: inactive; JMJD2A Tudor inh: inconclusive; BAZ2B block: inconclusive; PLK1 PBD inh: inactive

What do the screens show for `COc1ccccc1-c1ccccc1CN1CCC(C)(NC(C)=O)C1` (configuration not stated)?
12-LOX inh: inactive

How did COc1ccc(Cc2nnc(Nc3cccc(Cl)c3)[nH]c2=O)cc1OC do in these assays?
12-LOX inh: inactive

What do the screens show for `CCOC(=O)CN1C(=O)S/C(=C/c2ccc(OCc3ccc(C(=O)O)cc3)cc2)C1=O`?
HP1b binding inh: inactive; 12-LOX inh: inactive; G9a inh: inactive[2.33 µM]; JMJD2A Tudor inh: inconclusive; BAZ2B block: 50µM; PLK1 PBD inh: inconclusive

Results for O=S(=O)(Nc1ccc(O)cc1)c1cccc2cccnc12 ?
HP1b binding inh: inactive; 12-LOX inh: inactive; G9a inh: inconclusive; JMJD2A Tudor inh: inconclusive; BAZ2B block: inactive; PLK1 PBD inh: 27µM

Results for O=C(NC(=S)Nc1ccccc1)C1CCCCC1 ?
HP1b binding inh: inactive; 12-LOX inh: inactive; JMJD2A Tudor inh: inactive; BAZ2B block: inactive; PLK1 PBD inh: inactive

Results for COc1ccc(C2CC(=O)Oc3ccc(O)cc32)cc1 (configuration not stated) ?
G9a inh: 35µM

How did N#CC1(NC(=O)COc2ccc(S(=O)(=O)N3CCCC3)cc2[N+](=O)[O-])CCCCC1 do in these assays?
HP1b binding inh: inactive; 12-LOX inh: inactive; G9a inh: 14µM; JMJD2A Tudor inh: inactive; BAZ2B block: inactive; PLK1 PBD inh: inactive

Results for CCc1nc2ccc(C(=O)NCc3ccccc3OC)cn2c1N(CCC(C)C)CCN(C)C ?
12-LOX inh: inactive; PLK1 PBD inh: inactive

Results for CNCc1cccc(C(F)(F)F)c1 ?
12-LOX inh: inactive[12.5 µM]

How did COCC(C)N=C1NN=C(c2cccs2)C(CC(=O)O)S1 (configuration not stated) do in these assays?
HP1b binding inh: inactive; 12-LOX inh: inconclusive; G9a inh: 50µM; JMJD2A Tudor inh: inactive; BAZ2B block: inactive; PLK1 PBD inh: inconclusive

Results for C[C@@](N)(C(=O)O)c1ccc(C(=O)O)cc1 ?
12-LOX inh: inconclusive; G9a inh: inactive

How did Cc1ccccc1NC1(c2nnnn2-c2c(C)cccc2C)CCCC1 do in these assays?
12-LOX inh: inactive

How did Clc1cccc(C2Nc3cccc4cccc(c34)N2)c1 do in these assays?
HP1b binding inh: inconclusive; 12-LOX inh: 3.5µM; JMJD2A Tudor inh: inconclusive; BAZ2B block: inconclusive; PLK1 PBD inh: inconclusive

How did COCC(=O)N[C@@H]1CN(C(=O)Cc2cccc(OC)c2)CC[C@@H]1c1nc(C)no1 do in these assays?
12-LOX inh: inactive

Results for Cn1c(=S)[nH]c2c(c1=O)C(C)(C)Cc1ccccc1-2 ?
HP1b binding inh: inactive; 12-LOX inh: 14.1µM; G9a inh: inactive; JMJD2A Tudor inh: inactive; BAZ2B block: inconclusive; PLK1 PBD inh: inactive

Results for CCN(CCNC(=O)c1cccc(N2CCCC2=O)c1)c1ccccc1 ?
HP1b binding inh: inactive; 12-LOX inh: inactive; G9a inh: 50µM; JMJD2A Tudor inh: inactive; BAZ2B block: inactive; PLK1 PBD inh: inactive

What do the screens show for `COc1ccc(Cc2nc3ccccc3n2C)cc1`?
HP1b binding inh: inactive; 12-LOX inh: inactive; G9a inh: inactive; JMJD2A Tudor inh: inactive; BAZ2B block: inconclusive; PLK1 PBD inh: inactive

How did CCn1c(CSc2nc3ccccc3s2)nnc1SCC(=O)c1ccc(Cl)cc1 do in these assays?
HP1b binding inh: inactive; 12-LOX inh: inactive; G9a inh: inconclusive; JMJD2A Tudor inh: inconclusive; BAZ2B block: inactive; PLK1 PBD inh: 3µM

What do the screens show for `CC(C)C(=O)NC(Nc1ccc(S(N)(=O)=O)cc1)C(Cl)(Cl)Cl` (configuration not stated)?
HP1b binding inh: inactive; 12-LOX inh: inactive; G9a inh: inactive; JMJD2A Tudor inh: inactive; BAZ2B block: inactive; PLK1 PBD inh: inactive

From PubChem
